Measurements taken from PMC7862700, “An all-to-all approach to the identification of sequence-specific readers for epigenetic DNA modifications on cytosine”.

Assays:
Assay in all cases: DAPPL (digital affinity profiling via proximity ligation, sequencing); 10 mM Tris-HCl pH 7.5, 50 mM NaCl, 1 mM DTT, 4% glycerol, room temperature, 30 min; GST-TFs on glutathione beads, 16-mer random dsDNA library, 0.1% formaldehyde crosslink after washing; high values mean tight binding
FEV = biological target: T1, FEV (Homo sapiens, UniProt Q99581 1-238); conditions: protein: recombinant; tags: N-terminal GST; dsDNA, one strand shown
T1 sequence: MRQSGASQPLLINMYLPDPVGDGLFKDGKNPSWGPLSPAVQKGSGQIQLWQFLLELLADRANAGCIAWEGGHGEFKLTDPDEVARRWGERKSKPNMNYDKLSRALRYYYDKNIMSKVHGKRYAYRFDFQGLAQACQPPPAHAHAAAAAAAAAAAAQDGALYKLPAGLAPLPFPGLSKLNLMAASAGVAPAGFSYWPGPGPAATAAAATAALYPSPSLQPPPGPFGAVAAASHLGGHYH
In short: (§1)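 The binding signal reported is, for every hexamer, its read frequency for a factor over its read frequency for the tag-only sample. Reads came from pools of yeast-expressed, GST-fused human transcription factors on glutathione beads, barcoded with DNA and mixed with that sample, which were incubated with 200 nmole of a random double-stranded 16-mer DNA library in Tris/NaCl/DTT/glycerol buffer at room temperature for 30 min. After washing, the pools were crosslinked with 0.1% formaldehyde, proximity-ligated with BsaI/T4 ligase for 1 h at 37 °C, PCR-amplified and sequenced on an Illumina NextSeq500.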

ETV5 = ETV5 (Homo sapiens, UniProt P41161 1-510); conditions: protein: recombinant; tags: N-terminal GST; dsDNA, one strand shown
In short: as §1

HSF1 = HSF1 (Homo sapiens, UniProt Q00613 1-529); conditions: protein: recombinant; tags: N-terminal GST; chain copies: 3; dsDNA, one strand shown
In short: as §1

SPIC = biological target: T2, SPIC (Homo sapiens, UniProt Q8N5J4 1-248); conditions: protein: recombinant; tags: N-terminal GST; dsDNA, one strand shown
T2 sequence: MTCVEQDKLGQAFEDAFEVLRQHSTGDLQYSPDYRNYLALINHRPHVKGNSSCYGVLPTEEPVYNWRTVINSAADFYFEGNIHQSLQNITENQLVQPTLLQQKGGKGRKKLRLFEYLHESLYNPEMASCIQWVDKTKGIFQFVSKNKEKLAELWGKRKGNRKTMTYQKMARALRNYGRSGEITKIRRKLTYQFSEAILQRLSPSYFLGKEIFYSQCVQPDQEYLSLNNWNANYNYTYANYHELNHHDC
In short: as §1

ELF4 = ELF4 (Homo sapiens, UniProt Q99607 1-663); conditions: protein: recombinant; tags: N-terminal GST; dsDNA, one strand shown
In short: as §1

ELK4 = biological target: T3, ELK4 (Homo sapiens, UniProt P28324-2 1-405); conditions: protein: recombinant; tags: N-terminal GST; dsDNA, one strand shown
T3 sequence: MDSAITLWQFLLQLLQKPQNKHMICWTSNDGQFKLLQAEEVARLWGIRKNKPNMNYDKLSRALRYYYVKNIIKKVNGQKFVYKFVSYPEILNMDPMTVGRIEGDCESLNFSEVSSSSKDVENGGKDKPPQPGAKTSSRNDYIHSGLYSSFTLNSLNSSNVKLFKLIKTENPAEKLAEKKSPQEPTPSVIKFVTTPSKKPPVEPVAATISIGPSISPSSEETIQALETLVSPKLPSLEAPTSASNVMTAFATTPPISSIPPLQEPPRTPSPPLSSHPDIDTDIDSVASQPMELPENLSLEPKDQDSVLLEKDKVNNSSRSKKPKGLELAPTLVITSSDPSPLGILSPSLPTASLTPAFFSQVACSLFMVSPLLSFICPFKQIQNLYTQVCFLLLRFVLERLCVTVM
In short: as §1

ETV2 = biological target: T4, ETV2 (Homo sapiens, UniProt O00321 1-342); conditions: protein: recombinant; tags: N-terminal GST; dsDNA, one strand shown
T4 sequence: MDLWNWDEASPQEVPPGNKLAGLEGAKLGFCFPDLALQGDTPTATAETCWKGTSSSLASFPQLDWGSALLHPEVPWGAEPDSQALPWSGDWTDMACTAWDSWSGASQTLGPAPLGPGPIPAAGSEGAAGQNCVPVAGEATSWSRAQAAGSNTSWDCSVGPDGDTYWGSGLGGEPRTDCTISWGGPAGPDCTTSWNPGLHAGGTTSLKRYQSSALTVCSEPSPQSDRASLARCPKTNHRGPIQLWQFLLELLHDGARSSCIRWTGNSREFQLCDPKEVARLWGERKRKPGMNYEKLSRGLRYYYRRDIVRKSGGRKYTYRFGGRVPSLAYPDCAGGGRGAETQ
In short: as §1

ELF3 = biological target: T5, ELF3 (Homo sapiens, UniProt P78545 1-371); conditions: protein: recombinant; tags: N-terminal GST; dsDNA, one strand shown
T5 sequence: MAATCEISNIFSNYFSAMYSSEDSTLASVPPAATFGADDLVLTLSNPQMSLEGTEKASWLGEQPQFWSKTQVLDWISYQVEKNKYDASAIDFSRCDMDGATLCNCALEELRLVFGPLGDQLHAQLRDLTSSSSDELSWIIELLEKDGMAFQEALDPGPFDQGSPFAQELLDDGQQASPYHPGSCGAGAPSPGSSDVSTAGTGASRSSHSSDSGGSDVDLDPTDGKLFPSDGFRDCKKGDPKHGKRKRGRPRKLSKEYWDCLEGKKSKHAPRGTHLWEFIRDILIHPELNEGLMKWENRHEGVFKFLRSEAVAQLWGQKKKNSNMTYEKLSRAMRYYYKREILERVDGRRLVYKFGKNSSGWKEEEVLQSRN
In short: as §1

CRX = CRX (Homo sapiens, UniProt O43186 1-299); conditions: protein: recombinant; tags: N-terminal GST; dsDNA, one strand shown
In short: as §1

ETV1 = ETV1 (Homo sapiens, UniProt P50549 1-477); conditions: protein: recombinant; tags: N-terminal GST; dsDNA, one strand shown
In short: as §1

ERF = biological target: T6, ERF (Homo sapiens, UniProt P50548 1-548); conditions: protein: recombinant; tags: N-terminal GST; dsDNA, one strand shown
T6 sequence: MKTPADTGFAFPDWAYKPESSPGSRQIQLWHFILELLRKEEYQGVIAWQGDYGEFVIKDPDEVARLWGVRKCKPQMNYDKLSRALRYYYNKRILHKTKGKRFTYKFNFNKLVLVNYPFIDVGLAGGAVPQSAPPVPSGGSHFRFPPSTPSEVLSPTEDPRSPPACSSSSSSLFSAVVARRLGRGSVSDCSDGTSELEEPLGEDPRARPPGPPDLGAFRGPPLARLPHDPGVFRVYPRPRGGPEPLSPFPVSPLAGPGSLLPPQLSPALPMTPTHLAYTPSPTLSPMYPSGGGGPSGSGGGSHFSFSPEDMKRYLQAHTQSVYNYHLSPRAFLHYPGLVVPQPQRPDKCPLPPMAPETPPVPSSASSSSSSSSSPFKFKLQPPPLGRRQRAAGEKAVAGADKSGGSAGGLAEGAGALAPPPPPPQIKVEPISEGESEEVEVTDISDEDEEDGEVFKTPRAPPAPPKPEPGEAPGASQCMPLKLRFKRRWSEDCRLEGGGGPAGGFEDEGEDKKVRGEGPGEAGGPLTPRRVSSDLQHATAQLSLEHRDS
In short: as §1

ETV3L = biological target: T7, ETV3L (Homo sapiens, UniProt Q6ZN32 1-361); conditions: protein: recombinant; tags: N-terminal GST; dsDNA, one strand shown
T7 sequence: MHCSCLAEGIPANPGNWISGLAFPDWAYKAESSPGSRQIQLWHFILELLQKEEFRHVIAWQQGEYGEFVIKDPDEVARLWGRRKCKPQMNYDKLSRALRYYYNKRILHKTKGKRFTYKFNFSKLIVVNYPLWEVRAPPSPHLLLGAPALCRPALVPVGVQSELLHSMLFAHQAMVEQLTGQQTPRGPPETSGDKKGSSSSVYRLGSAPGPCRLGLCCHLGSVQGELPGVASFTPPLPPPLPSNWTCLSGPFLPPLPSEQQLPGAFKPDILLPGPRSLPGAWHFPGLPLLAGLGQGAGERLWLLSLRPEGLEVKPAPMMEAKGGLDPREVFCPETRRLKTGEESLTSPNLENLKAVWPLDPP
In short: as §1

ETS2 = biological target: T8, ETS2 (Homo sapiens, UniProt P15036 1-469); conditions: protein: recombinant; tags: N-terminal GST; dsDNA, one strand shown
T8 sequence: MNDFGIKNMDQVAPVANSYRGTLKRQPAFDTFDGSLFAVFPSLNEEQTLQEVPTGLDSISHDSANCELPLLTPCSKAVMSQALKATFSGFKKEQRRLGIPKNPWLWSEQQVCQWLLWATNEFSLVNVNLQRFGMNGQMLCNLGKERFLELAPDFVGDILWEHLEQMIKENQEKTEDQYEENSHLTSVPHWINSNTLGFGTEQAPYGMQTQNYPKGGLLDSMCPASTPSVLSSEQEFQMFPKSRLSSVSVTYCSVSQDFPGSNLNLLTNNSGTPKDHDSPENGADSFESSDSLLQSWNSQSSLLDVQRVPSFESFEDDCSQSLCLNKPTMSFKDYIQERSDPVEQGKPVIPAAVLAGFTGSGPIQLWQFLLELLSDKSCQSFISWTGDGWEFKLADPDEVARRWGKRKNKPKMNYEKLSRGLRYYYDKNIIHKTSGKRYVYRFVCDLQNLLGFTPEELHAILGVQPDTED
In short: as §1

SPDEF = biological target: T9, SPDEF (Homo sapiens, UniProt O95238 1-335); conditions: protein: recombinant; tags: N-terminal GST; dsDNA, one strand shown
T9 sequence: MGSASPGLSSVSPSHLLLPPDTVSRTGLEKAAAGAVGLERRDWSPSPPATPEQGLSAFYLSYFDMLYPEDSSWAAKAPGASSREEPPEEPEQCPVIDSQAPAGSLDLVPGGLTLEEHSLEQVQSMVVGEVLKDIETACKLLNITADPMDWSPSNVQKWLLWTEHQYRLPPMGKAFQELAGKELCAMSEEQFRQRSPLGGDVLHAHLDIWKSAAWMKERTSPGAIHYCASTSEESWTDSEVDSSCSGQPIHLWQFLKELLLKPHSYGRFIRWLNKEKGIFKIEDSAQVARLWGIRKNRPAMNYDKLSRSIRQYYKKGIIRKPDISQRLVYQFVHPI
In short: as §1

ETV7 = biological target: T10, ETV7 (Homo sapiens, UniProt Q9Y603 1-341); conditions: protein: recombinant; tags: N-terminal GST; dsDNA, one strand shown
T10 sequence: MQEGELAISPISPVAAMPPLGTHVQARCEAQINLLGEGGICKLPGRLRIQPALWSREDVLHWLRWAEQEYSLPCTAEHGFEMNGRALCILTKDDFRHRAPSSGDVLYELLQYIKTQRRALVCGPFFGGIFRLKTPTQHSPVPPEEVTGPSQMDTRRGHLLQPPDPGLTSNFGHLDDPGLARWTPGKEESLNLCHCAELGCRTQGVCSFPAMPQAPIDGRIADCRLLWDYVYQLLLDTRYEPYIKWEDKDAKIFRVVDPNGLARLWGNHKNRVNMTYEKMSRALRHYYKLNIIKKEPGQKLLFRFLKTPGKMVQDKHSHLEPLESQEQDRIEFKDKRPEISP
In short: as §1

ELF5 = biological target: T11, ELF5 (Homo sapiens, UniProt Q9UKW6-2 1-255); conditions: protein: recombinant; tags: N-terminal GST; dsDNA, one strand shown
T11 sequence: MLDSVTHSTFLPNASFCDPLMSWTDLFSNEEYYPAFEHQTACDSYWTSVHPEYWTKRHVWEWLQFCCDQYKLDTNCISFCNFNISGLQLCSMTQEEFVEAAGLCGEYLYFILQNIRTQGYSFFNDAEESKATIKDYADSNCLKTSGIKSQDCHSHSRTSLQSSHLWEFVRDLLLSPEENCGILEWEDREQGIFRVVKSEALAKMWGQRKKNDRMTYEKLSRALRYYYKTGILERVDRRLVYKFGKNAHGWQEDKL
In short: as §1

ETV3 = biological target: T12, ETV3 (Homo sapiens, UniProt P41162-2 1-143); conditions: protein: recombinant; tags: N-terminal GST; dsDNA, one strand shown
T12 sequence: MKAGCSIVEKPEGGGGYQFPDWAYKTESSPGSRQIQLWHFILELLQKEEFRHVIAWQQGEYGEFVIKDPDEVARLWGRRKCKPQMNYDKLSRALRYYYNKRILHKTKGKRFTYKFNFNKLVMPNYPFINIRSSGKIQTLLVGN
In short: as §1

ETV6 = ETV6 (Homo sapiens, UniProt P41212 1-452); conditions: protein: recombinant; tags: N-terminal GST; dsDNA, one strand shown
In short: as §1

Chain of ELF4 (Q99607 whole entry): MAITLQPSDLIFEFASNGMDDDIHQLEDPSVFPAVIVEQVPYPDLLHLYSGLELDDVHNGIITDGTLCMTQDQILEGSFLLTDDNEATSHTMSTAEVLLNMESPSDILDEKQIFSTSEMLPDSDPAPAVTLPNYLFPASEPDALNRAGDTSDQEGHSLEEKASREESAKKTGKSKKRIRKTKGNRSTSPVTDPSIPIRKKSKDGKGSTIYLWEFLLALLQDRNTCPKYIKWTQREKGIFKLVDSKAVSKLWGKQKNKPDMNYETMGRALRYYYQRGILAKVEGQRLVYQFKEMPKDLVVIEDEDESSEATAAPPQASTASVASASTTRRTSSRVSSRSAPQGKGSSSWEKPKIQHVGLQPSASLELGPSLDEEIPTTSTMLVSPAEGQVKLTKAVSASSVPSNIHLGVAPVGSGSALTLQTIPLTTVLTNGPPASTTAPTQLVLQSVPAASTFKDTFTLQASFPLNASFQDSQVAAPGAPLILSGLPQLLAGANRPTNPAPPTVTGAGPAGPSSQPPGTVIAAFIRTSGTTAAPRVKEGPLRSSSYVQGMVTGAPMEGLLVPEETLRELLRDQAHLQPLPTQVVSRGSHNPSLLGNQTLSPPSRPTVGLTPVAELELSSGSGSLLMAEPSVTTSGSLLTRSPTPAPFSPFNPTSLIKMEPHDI
Chain of ETV5 (P41161 whole entry): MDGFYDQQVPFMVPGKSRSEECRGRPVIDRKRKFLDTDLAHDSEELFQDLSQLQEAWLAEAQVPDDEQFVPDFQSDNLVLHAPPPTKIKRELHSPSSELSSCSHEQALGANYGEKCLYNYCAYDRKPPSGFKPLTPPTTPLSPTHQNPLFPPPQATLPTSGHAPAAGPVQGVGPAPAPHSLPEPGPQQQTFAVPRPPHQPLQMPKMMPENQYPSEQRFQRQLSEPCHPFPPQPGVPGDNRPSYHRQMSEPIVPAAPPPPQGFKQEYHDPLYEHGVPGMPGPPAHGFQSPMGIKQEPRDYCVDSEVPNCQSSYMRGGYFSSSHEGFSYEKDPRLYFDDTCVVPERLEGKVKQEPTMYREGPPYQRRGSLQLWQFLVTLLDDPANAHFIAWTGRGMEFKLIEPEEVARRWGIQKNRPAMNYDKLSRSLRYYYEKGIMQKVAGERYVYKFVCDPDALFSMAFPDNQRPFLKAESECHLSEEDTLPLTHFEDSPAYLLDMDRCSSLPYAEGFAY
Chain of HSF1 (Q00613 whole entry): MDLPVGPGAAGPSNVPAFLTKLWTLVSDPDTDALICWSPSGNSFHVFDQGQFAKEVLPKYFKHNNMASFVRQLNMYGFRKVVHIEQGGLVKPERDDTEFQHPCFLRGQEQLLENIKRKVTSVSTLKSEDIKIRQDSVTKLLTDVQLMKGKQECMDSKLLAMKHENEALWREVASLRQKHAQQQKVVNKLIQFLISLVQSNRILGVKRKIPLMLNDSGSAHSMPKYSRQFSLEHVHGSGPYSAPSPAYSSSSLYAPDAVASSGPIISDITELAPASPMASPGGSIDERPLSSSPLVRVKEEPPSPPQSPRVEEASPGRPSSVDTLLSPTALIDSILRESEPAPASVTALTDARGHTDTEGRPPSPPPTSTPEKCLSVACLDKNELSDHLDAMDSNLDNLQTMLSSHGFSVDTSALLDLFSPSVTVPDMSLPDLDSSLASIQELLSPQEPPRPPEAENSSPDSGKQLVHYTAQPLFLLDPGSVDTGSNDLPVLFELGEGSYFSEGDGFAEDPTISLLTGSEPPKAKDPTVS
Chain of ETV1 (P50549 whole entry): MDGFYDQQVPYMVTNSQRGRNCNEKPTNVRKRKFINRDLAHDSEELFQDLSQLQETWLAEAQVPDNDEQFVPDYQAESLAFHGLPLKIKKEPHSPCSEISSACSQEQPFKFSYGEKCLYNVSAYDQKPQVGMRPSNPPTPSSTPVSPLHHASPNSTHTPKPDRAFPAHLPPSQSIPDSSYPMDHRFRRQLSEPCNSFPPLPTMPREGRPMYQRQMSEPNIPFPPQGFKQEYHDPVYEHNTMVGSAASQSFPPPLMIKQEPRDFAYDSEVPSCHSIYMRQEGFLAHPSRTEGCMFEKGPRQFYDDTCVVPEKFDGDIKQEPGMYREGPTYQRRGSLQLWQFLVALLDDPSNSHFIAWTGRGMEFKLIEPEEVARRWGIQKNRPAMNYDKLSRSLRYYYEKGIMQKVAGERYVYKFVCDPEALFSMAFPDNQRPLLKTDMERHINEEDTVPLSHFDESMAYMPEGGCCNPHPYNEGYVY
Chain of CRX (O43186 whole entry): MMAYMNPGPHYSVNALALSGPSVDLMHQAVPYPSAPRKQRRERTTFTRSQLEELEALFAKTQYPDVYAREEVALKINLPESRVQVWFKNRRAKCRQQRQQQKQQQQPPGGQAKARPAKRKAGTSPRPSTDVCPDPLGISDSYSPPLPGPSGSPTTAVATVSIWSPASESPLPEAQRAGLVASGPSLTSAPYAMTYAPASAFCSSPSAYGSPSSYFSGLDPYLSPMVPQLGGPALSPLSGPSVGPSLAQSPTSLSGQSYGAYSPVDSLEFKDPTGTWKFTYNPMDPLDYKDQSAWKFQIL
Chain of ETV6 (P41212 whole entry): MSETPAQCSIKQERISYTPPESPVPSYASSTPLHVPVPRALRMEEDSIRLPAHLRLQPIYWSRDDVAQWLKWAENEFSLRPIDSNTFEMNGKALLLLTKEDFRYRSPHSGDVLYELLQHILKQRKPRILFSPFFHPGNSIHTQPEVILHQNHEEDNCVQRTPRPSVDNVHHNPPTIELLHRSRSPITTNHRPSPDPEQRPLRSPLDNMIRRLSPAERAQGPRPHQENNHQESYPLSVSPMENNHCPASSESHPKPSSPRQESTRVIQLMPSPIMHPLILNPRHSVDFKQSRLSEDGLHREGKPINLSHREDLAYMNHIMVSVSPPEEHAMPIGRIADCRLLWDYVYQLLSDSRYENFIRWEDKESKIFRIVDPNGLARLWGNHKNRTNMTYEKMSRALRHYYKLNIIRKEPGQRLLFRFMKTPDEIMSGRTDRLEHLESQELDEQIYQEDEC

Sequence: TCCCCA
- binding signal (FEV): 1.33 fold enrichment (6-mer frequency, TF over GST control)
- binding signal (ETV5): 1.41 fold enrichment (6-mer frequency, TF over GST control)
- binding signal (HSF1): 1.3 fold enrichment (6-mer frequency, TF over GST control)
- binding signal (SPIC): 1.56 fold enrichment (6-mer frequency, TF over GST control)
- binding signal (ELF4): 1.39 fold enrichment (6-mer frequency, TF over GST control)
- binding signal (ELK4): 1.58 fold enrichment (6-mer frequency, TF over GST control)
- binding signal (ETV2): 1.51 fold enrichment (6-mer frequency, TF over GST control)
- binding signal (ELF3): 1.54 fold enrichment (6-mer frequency, TF over GST control)
- binding signal (CRX): 1.43 fold enrichment (6-mer frequency, TF over GST control)
- binding signal (ETV1): 1.49 fold enrichment (6-mer frequency, TF over GST control)
- binding signal (ERF): 1.32 fold enrichment (6-mer frequency, TF over GST control)
- binding signal (ETV3L): 1.41 fold enrichment (6-mer frequency, TF over GST control)
- binding signal (ETS2): 1.38 fold enrichment (6-mer frequency, TF over GST control)
- binding signal (SPDEF): 1.3 fold enrichment (6-mer frequency, TF over GST control)
- binding signal (ETV7): 1.12 fold enrichment (6-mer frequency, TF over GST control)
- binding signal (ELF5): 1.46 fold enrichment (6-mer frequency, TF over GST control)
- binding signal (ETV3): 1.36 fold enrichment (6-mer frequency, TF over GST control)
- binding signal (ETV6): 1.26 fold enrichment (6-mer frequency, TF over GST control)
